Data as given in PubChem BioAssay.
Activity calls are given as the source filed them.

How the values were obtained:
Albumin (Bos taurus) = Albumin (Bos taurus) (UniProt P02769); test: compounds binding labelled BSA control protein – biochemical, small-molecule microarray, Alexa647 label, 635/667 nm fluorescence, artefact control for SMM control protein annotation, profiling panel (AID 1118); settings: BSA-A647 binding, fluorescence 635 nm, higher = more signal;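 further: score merges 667 nm emission intensity and signal-to-noise per printed compound spot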
Sequence of Albumin (Bos taurus) (P02769 whole entry, looked up): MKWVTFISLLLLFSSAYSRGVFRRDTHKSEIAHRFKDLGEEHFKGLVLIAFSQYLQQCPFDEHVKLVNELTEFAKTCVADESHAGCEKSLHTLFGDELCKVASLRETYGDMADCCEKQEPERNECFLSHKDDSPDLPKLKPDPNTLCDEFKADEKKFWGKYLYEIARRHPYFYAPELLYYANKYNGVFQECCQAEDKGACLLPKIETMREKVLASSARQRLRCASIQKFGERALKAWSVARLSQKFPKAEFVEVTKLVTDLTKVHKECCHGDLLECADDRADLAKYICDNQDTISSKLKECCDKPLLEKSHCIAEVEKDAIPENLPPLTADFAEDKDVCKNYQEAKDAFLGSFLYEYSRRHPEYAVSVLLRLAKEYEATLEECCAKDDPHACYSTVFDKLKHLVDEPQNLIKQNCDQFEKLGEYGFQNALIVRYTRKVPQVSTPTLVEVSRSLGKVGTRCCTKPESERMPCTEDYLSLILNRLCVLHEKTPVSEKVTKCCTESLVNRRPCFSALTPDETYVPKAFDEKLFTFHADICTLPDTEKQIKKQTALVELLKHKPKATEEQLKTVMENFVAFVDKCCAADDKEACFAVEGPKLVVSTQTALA

[1] = probe aXIP binding to arrayed compounds – biochemical, NeuroSMM set, 635/667 nm fluorescence, primary screen (AID 1119); settings: small-molecule microarray, higher = more signal, called active from +8 up or from −8 down;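 further: probe is the protein aXip251-270 applied at 1 µg/mL to compound-printed slides; binding of probe to printed compounds measured as 667 nm fluorescence plus signal to noise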
[2] = probe aNOTCH3 binding on compound microarray – biochemical, small-molecule microarray, 635/667 nm fluorescence, primary screen (AID 1120); settings: higher = more signal;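 further: probe is a biotin-tagged antibody raised against NOTCH3 rather than NOTCH3 protein; score merges spot fluorescence near 667 nm with spot signal to noise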
[3] = probe aNOTCH2 binding on compound microarray – biochemical, small-molecule microarray, 635/667 nm fluorescence, primary screen (AID 1121); settings: higher = more signal;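 further: score merges feature fluorescence read at 667 nm with its signal to noise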
[4] = target: Carbonic anhydrase 2 (Homo sapiens) (UniProt P00918); test: compounds binding carbonic anhydrase 2 – biochemical, small-molecule microarray, Alexa647-labelled CAII, profiling panel (AID 1122); settings: CAII-A647 binding fluorescence, higher = more signal
[5] = COS7 lysate on small-molecule microarray, probe aHis, 635 nm (AID 1123); settings: COS7 cell lysate, fluorescence, higher = more signal;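 further: z-score combines 667nm fluorescence intensity with signal-to-noise per printed compound spot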
[6] = probe aLAP1 signal on lysate-treated microarray – cell lysate, small-molecule microarray, COS7 lysate, primary screen (AID 1124); settings: probe aLAP1, fluorescence, higher = more signal;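 further: lysate comes from COS7 cells expressing LAP1 and is applied at 0.3 µg/mL; score merges spot fluorescence near 667 nm with signal-to-noise over triplicate slides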
Sam68 (KHDRBS1) = test: compounds binding KHDRBS1 protein – biochemical, small-molecule microarray, 635 nm fluorescence, primary screen (AID 1125); settings: higher = more signal;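 further: score merges 667 nm channel intensity with signal to noise over triplicate slides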
[7] = system: Chordin-like protein 2 (CHRDL2); test: compounds binding chordin-like 2 – biochemical, small-molecule microarray, 635 nm fluorescence, primary screen (AID 1126); settings: fluorescence 635 nm, higher = more signal;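 further: printed compound slides probed with Chrdl2 protein at 4 µg/mL for 1 h at 4 C; score merges 667 nm emission intensity with signal to noise over three replicate slides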
[8] = target: Concanavalin-A (Canavalia ensiformis) (UniProt P02866); test: compounds binding concanavalin A lectin – biochemical, small-molecule microarray, Alexa647 label, 635 nm, artefact control for SMM control protein annotation, primary screen (AID 1127); settings: ConA-A647 binding fluorescence, higher = more signal;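 further: z combines 667 nm emission intensity with signal-to-noise across three replicate slides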
Sequence of Concanavalin-A (Canavalia ensiformis) (P02866 whole entry, looked up): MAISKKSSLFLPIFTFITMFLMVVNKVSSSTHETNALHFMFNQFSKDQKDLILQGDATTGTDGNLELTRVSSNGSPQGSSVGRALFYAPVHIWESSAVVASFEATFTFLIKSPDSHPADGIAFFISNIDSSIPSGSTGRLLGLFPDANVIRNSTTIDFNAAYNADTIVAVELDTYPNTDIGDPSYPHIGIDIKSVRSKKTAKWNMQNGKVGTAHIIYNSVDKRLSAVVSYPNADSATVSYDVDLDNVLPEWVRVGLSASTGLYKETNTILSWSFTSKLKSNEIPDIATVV

[9] = compounds binding Alexa647 anti-His antibody – biochemical, small-molecule microarray, 635 nm fluorescence, artefact control for SMM control protein annotation, primary screen (AID 1128); settings: higher = more signal;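 further: score merges feature fluorescence with signal-to-noise for each printed compound spot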
[10] = system: Human papillomavirus type 1a E7 protein (residues 1-88); test: HPV1a E7 small-molecule binders, primary screen, biochemical, small-molecule microarray, residues 1-88, 635 nm (AID 1129); settings: small-molecule microarray binding, fluorescence 635 nm; higher = more signal
[11] = target: Focal adhesion kinase 1 (Homo sapiens) (UniProt Q05397); test: PTK2 protein binding on printed compound slides – biochemical, small-molecule microarray, 635/667 nm fluorescence, BSA, DTT, primary screen (AID 1130); settings: 635 nm fluorescence, higher = more signal;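 further: composite of spot emission at 667 nm and signal to noise over triplicate slides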
Sequence of Focal adhesion kinase 1 (Homo sapiens) (Q05397 whole entry, looked up): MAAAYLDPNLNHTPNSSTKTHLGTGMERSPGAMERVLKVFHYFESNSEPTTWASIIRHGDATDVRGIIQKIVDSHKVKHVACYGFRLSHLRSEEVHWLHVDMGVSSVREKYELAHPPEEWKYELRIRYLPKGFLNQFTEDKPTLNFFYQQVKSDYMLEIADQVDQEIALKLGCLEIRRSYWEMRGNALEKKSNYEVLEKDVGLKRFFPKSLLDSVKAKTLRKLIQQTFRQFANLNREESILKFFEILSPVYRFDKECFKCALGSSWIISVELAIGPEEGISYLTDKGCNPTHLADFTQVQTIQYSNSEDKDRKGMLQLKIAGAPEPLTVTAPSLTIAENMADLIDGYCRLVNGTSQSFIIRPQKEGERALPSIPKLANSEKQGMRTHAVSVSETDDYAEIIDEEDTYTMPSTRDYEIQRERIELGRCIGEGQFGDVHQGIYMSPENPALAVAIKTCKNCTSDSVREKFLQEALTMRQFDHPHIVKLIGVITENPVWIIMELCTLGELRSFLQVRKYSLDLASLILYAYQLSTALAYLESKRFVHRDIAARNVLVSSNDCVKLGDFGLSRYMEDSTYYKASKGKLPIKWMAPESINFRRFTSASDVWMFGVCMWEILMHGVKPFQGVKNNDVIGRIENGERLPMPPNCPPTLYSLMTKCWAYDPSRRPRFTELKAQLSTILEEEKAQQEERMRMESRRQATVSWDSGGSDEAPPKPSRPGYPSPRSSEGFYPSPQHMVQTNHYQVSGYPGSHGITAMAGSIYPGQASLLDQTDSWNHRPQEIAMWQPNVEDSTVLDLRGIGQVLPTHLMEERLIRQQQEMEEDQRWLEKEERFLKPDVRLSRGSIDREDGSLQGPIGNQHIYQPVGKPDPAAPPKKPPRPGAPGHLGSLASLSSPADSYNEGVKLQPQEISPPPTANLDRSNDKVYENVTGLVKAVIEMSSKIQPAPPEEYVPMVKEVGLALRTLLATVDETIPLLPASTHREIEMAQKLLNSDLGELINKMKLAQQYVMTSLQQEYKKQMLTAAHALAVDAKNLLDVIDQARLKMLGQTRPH

[12] = system: Fibrinogen (Alexa647-labelled); test: Alexa647-fibrinogen binding to printed small molecules – biochemical, small-molecule microarray, 635/667 nm fluorescence, artefact control for SMM control-protein annotation, profiling panel (AID 1131); settings: fibrinogen-A647 binding fluorescence, higher = more signal;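 further: z-score merges 667 nm fluorescence with per-spot signal-to-noise over triplicate slides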
[13] = target: Follistatin (Homo sapiens) (UniProt P19883); test: FST protein binding to printed compounds – biochemical, small-molecule microarray, 635/667 nm fluorescence, primary screen (AID 1132); settings: 635 nm fluorescence, higher = more signal
Sequence of Follistatin (Homo sapiens) (P19883 whole entry, looked up): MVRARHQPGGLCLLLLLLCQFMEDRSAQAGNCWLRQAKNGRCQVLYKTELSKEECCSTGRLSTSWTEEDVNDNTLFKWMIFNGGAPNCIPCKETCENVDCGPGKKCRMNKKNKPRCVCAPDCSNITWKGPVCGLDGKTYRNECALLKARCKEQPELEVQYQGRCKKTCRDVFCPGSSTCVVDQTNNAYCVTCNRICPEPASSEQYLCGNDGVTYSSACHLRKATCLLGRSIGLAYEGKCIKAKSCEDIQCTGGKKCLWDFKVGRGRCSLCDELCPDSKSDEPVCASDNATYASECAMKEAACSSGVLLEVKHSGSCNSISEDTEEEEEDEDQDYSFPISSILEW

[14] = target: Fibroblast growth factor 2 (Homo sapiens) (UniProt P09038); test: basic fibroblast growth factor binding to printed compounds – biochemical, small-molecule microarray, 635/667 nm fluorescence, primary screen (AID 1133); settings: FGF2, fluorescence 635/667, higher = more signal
Sequence of Fibroblast growth factor 2 (Homo sapiens) (P09038 whole entry, looked up): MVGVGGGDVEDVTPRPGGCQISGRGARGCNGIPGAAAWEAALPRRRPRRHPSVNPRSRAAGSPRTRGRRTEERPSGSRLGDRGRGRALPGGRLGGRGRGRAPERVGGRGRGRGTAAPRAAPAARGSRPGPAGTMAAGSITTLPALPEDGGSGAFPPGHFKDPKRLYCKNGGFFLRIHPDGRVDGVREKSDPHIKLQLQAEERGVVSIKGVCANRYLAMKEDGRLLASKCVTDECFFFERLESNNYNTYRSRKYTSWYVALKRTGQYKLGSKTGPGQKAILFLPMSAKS

[15] = JC-1 mitochondrial potential readout, lung cancer cells – cell-based, A549, JC-1 fluorescence, basal, 24 h, 100 nL, profiling panel (AID 1138); settings: higher = more signal;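 further: A549 lung adenocarcinoma cells under basal conditions with no added stimulus; test concentration not given here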
Lefty1 = Lefty1 protein binding to printed compounds – biochemical, small-molecule microarray, 635/667 nm fluorescence, primary screen (AID 1139); settings: fluorescence 635/667, higher = more signal
[16] = system: wheat germ agglutinin (Triticum aestivum), Alexa647-labelled; test: Alexa647-WGA lectin binding to printed small molecules – biochemical, small-molecule microarray, 635/667 nm fluorescence, artefact control for SMM control-protein annotation, profiling panel (AID 1140); settings: WGA-A647 binding, 635 nm fluorescence, higher = more signal;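 further: score merges 667 nm feature emission with signal to noise over triplicate slides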
[17] = target: Luciferin 4-monooxygenase (Photinus pyralis) (UniProt P08659); test: inhibition of purified Photinus pyralis luciferase – biochemical, luminescence, purified enzyme, 2006 set, primary screen (AID 1141); settings: purified firefly luciferase, SteadyGlo luminescence, 30 min; higher = more signal, called active from +8 up or from −8 down;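 further: cell-free assay with purified firefly luciferase at 100 ng per well in PBS; test concentration not given here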
Sequence of Luciferin 4-monooxygenase (Photinus pyralis) (P08659 whole entry, looked up): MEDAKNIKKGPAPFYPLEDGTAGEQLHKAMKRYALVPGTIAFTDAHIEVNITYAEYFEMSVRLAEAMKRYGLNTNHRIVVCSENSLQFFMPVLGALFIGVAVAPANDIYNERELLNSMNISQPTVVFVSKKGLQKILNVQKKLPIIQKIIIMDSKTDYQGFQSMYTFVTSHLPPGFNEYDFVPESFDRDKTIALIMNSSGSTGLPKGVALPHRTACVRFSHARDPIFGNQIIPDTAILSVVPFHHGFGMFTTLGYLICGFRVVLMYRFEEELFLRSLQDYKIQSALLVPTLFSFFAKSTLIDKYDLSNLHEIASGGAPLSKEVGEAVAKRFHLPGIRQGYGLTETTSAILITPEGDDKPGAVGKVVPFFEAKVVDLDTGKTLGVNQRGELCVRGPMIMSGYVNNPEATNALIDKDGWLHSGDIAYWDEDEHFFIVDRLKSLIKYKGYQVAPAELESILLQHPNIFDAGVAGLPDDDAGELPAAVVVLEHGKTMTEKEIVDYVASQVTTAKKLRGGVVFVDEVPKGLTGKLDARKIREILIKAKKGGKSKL

SMILES	composite z-score (Albumin (Bos taurus))	composite Z-score [1]	composite z-score [2]	composite z-score [3]	composite z-score [4]	composite z-score [5]	composite z-score [6]	composite z-score (Sam68 (KHDRBS1))	composite z-score [7]	composite z-score [8]	composite z-score [9]	composite z-score [10]	composite z-score [11]	composite z-score [12]	composite z-score [13]	composite z-score [14]	z-score [15]	composite z-score (Lefty1)	composite z-score [16]	z-score [17]
[N-]=[N+]=Nc1ccccc1[C@H]1OC(c2ccc(OCCCO)cc2)=N[C@@]1(Cc1ccccc1)C(=O)NCC(O)CO (stereo not given in full)	0.793	0.0774 (inactive)	0.0372	-0.174	0.444	3.2	-0.142	0.495	-0.832	0.962	1.67	1.21	0.0145	0.959	1.06	-0.551	0.586	-0.498	0.966	-5.02 (inactive)
CN(C)c1ccc(C(O)C2C=CC3C(=O)N(Cc4ccccc4)C(=O)C3N2n2cnnc2)cc1 (stereo not given)	-0.184	0.111 (inactive)	-0.0023	-0.0993	0.244	0.0348	-0.0894	-0.671	0.245	-0.46	0.108	0.115	-0.535	0.32	0.225	0.239	-0.269	-0.231	0.0743	-1.66 (inactive)
Cc1ccc(S[C@]2(C(=O)NCCCN(C)C)CC(=O)N(Cc3ccccc3C(F)(F)F)[C@@H]2c2ccc(CO)cc2I)cc1	0.374	-0.755 (inactive)	-0.422	0.337	0.792	1.36	1.83	0.492	-0.532	0.0055	-0.626	-0.0904	0.591	-0.745	0.0315	-0.635	0.281	-1.32	-0.193	-0.514 (inactive)
NC(=O)N1C(=O)C2C(C1=O)C1C=C(CCCO)C2C(c2ccc(CN3CCCC3)cc2)N1Cc1sc2ccccc2c1Cl (stereo not given)	0.492	-1.02 (inactive)	0.124	-0.258	0.832	0.712	0.242	-0.0045	-0.352	0.271	0.17	0.1	0.39	-0.109	0.301	-0.145	0.947	-0.131	0.394	-0.286 (inactive)
O=C1O[C@@H](c2ccccc2)[C@@H](c2ccccc2)N2[C@@H](c3ccc(OCCO)cc3)[C@]3(C(=O)Nc4ccc(C#CC5(O)CCCCCC5)cc43)[C@@H](C(=O)Nc3nc4ccccc4s3)[C@H]12	0.691	-0.144 (inactive)	0.0169	-0.0664	0.608	2.31	0.36	1.29	0.583	1.01	0.0141	1.24	0.676	0.964	1.33	1.54	-2.12	1.22	1.09	-2.6 (inactive)
C=C(COC)/C(=C/C[C@H](OC(C)=O)c1ccccc1OCCO)c1cc(C(=O)OC)ccc1OC	0.524	0.131 (inactive)	-0.129	-0.113	0.467	1.82	-0.175	0.44	-0.152	0.362	0.101	0.639	0.473	0.328	1.18	0.54	0.45	0.726	-0.0912	-0.419 (inactive)
COc1ccc(C#Cc2ccc3c(c2)[C@]2(C(=O)N3)[C@H](C(=O)O)[C@H]3C(=O)O[C@H](c4ccccc4)[C@H](c4ccccc4)N3[C@@H]2c2ccccc2OCCO)cc1	0.594	0.493 (inactive)	-0.301	-0.0069	0.509	1.08	0.387	1.31	0.117	1.14	3.16	1.17	0.352	0.955	1.19	1.25	-2.71	1.04	1.02	-5.71 (inactive)
C=CCNC(=O)[C@H]1[C@@H]2C(=O)O[C@@H](c3ccccc3)[C@@H](c3ccccc3)N2[C@@H](c2ccc(OCCO)cc2)[C@]12C(=O)Nc1ccccc12	0.989	1.76 (inactive)	-0.261	-0.0877	0.74	2.7	1.15	1.29	-0.832	1.13	2.03	0.905	0.624	0.861	-0.034	-0.342	-0.287	-0.0965	1.22	-0.0907 (inactive)
C=CCOC(=O)[C@H]1[C@@H]2C(=O)O[C@@H](c3ccccc3)[C@@H](c3ccccc3)N2[C@@H](c2ccc(OCCOC(=O)[C@@H]3C[C@@H]4C(=O)N[C@@H](CCCC[N+](C)(C)C)C(=O)N4[C@@H]3c3ccc(O)cc3)cc2)[C@]12C(=O)Nc1ccc(I)cc12	-0.691	0.61 (inactive)	-0.0647	-0.0267	0.572	1.28	0.517	1.29	1.14	1.03	1.08	0.377	0.898	0.4	1.32	1.48	-1.77	1.01	0.422	-2.99 (inactive)
C=CC[C@@]1(C(=O)OC)N=C(c2ccc(OCCCO)cc2)O[C@@H]1c1ccccc1N=[N+]=[N-]	-1.11	0.721 (inactive)	0.477	0.12	0.475	2.76	0.568	1.29	1.33	0.896	2.37	1.24	0.568	0.159	1.41	1.66	0.311	0.53	0.874	-6.39 (inactive)
C=CCC(OC(C)=O)[C@@H]1[C@@H](N(Cc2ccc(-c3ccccc3)cc2)C(=O)c2cccc3ccccc23)c2cc(OCCCO)ccc2N1C(=O)Cc1ccc(OC)cc1 (stereo not given in full)	-0.276	-0.064 (inactive)	0.222	0.0092	-0.208	-0.212	-0.338	-0.205	0.475	-0.0975	0.118	-0.0598	-0.109	0.698	0.921	0.285	0.508	0.0844	0.175	0.706 (inactive)
COCCOC(=O)N1C(=O)[C@@]2(c3cc(C#CCCO)ccc31)[C@H](c1ccccc1OCCO)N1[C@H](c3ccccc3)[C@H](c3ccccc3)OC(=O)[C@H]1[C@@H]2C(N)=O	-0.0956	-0.0135 (inactive)	-0.0054	-0.118	0.578	1.89	0.128	1.3	0.0193	1.05	1.75	1.24	0.621	0.996	1.02	0.963	-0.0726	0.78	0.246	0.85 (inactive)
COC(=O)[C@@]1(Cc2ccccc2)[C@H]2c3cc(C(=O)N4CCCC4)n(Cc4ccc(OC)c(OC)c4)c3C[C@H]2CN1C(=O)c1ccccc1	0.909	0.651 (inactive)	1.11	0.204	0.853	3.22	0.382	1.04	-1.05	0.827	0.682	1.27	0.916	1.03	0.528	-0.502	1.99	-0.115	0.863	2.75 (inactive)
CC1CC/C=C\[C@H]2OC34C=CCN(CCN5CCOCC5)C(=O)[C@H]3N(CCCO)C(=O)[C@@H]4C2C(=O)O1 (stereo not given in full)	-1.3	0.0485 (inactive)	-0.068	-0.164	0.91	-0.531	0.305	0.0414	-0.727	-0.187	0.549	-1.13	-0.381	-1.22	-0.298	-0.311	-0.296	-0.265	-0.133	0.201 (inactive)
Cc1ccc(S[C@]2(C(=O)NC3CC3)CC(=O)N(C(C)C)[C@@H]2c2ccc(CO)cc2I)cc1	0.899	-0.6 (inactive)	-0.364	-0.2	0.7	1.16	0.048	0.238	-1.06	0.0412	1.49	0.882	0.411	-0.36	0.536	-0.471	0.51	0.303	0.969	1.29 (inactive)
COC(=O)C[C@H]1O[C@@]2(C[C@@H]1[Si](C)(C)C)C(=O)N(C)c1ccccc12	0.18	-0.701 (inactive)	0.0306	-0.111	0.288	0.689	0.186	0.86	0.268	0.332	0.324	0.643	-0.203	0.78	0.501	0.0172	1.63	0.453	0.0729	-1.85 (inactive)
C=CCOC(=O)[C@@H]1[C@H]2C(=O)O[C@H](c3ccccc3)[C@H](c3ccccc3)N2[C@H](c2ccc(OCCOC(=O)[C@H]3C[C@H]4C(=O)NCC(=O)N4[C@H]3c3cccc(OCCO)c3)cc2)[C@@]12C(=O)Nc1ccc(I)cc12	-0.735	0.614 (inactive)	-0.006	-0.06	0.636	1.96	0.397	1.3	1.02	1.19	2.5	1.19	0.919	0.438	1.38	1.64	-1.09	1.34	0.734	-1.06 (inactive)
